Measurements taken from PubChem BioAssay AID2253 (Southern Research Specialized Biocontainment Screening …, 2010).
The whole screen tested about 2,200 compounds, of which about 1,300 (59%) were called active. No rule for the calls is given here. The set was probably picked from earlier hits. Not all results are given here. Results with a measured potency or affinity are listed apart.

Experiment: THP-1 cell cytotoxicity, dose response, cytotoxicity control for Salmonella PhoP regulon inhibitors, S. typhimurium screen hits (AID 2253)
Settings: THP-1 viability, CellTiter-Glo luminescence, 72 h; series mostly up to 50 µM

| Compound | outcome |
| --- | --- |
| C=CCN=C(NC#N)SCc1ccccc1Cl | inactive |
| O=c1cc(-c2ccc([N+](=O)[O-])cc2)nc2cc(-c3ccc(Cl)cc3)[nH]n12 | inactive |
| N#Cc1ccc(COC(=O)c2ccc3c(=O)[nH]c(CN4CCOCC4)nc3c2)cc1 | inactive |
| COc1ccc(CN2CCOCC2)cc1Br | inactive |
| COC(=O)c1ccc2c(=O)n(CCN3CCOCC3)c(SCC(=O)C(C)(C)C)nc2c1 | inactive |
| Cc1ccc(C(=O)Oc2cccc(NC(=O)c3cccs3)c2)cc1S(=O)(=O)N1CCOCC1 | inactive |
| CC(C)Cc1oc(C(=O)O)cc1CN1CCOCC1 | inactive |
| CCOC(=O)c1c(C)[nH]c(C)c1C(=O)COC(=O)/C=C/c1cccc(F)c1 | inactive |
| Cc1ccc(OCC(=O)N2CCN(S(=O)(=O)c3ccccc3)CC2)c([N+](=O)[O-])n1 | inactive |
| CCOC(=O)C(/C=C(\C#N)C(=O)OCC)=C(/N)N1CCN(c2c(C)cccc2C)CC1 | inactive |
| Cc1ccccc1NC(=S)N(CCCN1CCOCC1)Cc1ccccn1 | inactive |
| Brc1ccc2nc3c(n2c1)CCCC3 | inactive |
| CCCCn1c(NCCO)nc2ccccc21 | inactive |
| Nc1ccc(C(=O)OCc2nc3ccccc3[nH]2)cc1 | inactive |
| COc1c(F)c(F)cc2c(=O)c(C(=O)O)cn(C3CC3)c12 | inactive |
| O=C(Cn1nc(C(F)(F)F)c2c1CCCCC2)N1CCOCC1 | inactive |
| CCCNC(=O)COC(=O)CCC(=O)c1ccc(F)cc1 | inactive |
| O=C(c1cc2ncc(Br)cn2n1)N1CCOCC1 | inactive |
| C(=N\N1CCN(C2c3ccccc3-c3ccccc32)CC1)/c1cccs1 | inactive |
| CCn1cc(C(=O)O)c(=O)c2cnc(N3CCN(C(=S)NC(=O)c4ccc(Cl)cc4)CC3)nc21 | inactive |
| CCOc1ccc(-c2noc(CCCC(N)=O)n2)cc1OC | inactive |
| COc1c(N2C[C@@H]3CCCN[C@@H]3C2)c(F)cc2c(=O)c(C(=O)O)cn(C3CC3)c12 | inactive |
| N/C(=N\OC(=O)Cc1ccc(Cl)cc1)c1cccnc1 | inactive |
| COc1cccc(N=Cc2c[nH][nH]c2=O)c1 | inactive |

| Compound | outcome |
| --- | --- |
| Cc1cc2ncn(C3CC(=O)N(Cc4ccc(N5CCCC5=O)cc4)C3=O)c2cc1C (configuration not stated) | inactive |
| CC(NC(=O)C1(C)CC1(Br)Br)C(C)(C)C (configuration not stated) | inactive |
| CN1/C(=C/C2CC(=O)N(c3cccc4ccccc34)C2=O)C(C)(C)c2ccccc21 (configuration not stated) | inactive |
| O=C(OCCN1C(=O)c2ccccc2C1=O)c1ccc(S(=O)(=O)N2CCCCCC2)cc1 | inactive |
| Cc1ccc(NC(=O)CCN2CCc3ccccc3C2)cc1 | inactive |
| C/C(=N\NC(=O)c1c(Cl)c(C)nn1C)c1cccc(NC(=O)COc2ccc(Cl)cc2)c1 | inactive |
| CCCCCC(=O)Nc1ccc2ccccc2c1 | inactive |
| O=S(=O)(NCc1ccccc1)c1cccc(S(=O)(=O)N2CCOCC2)c1 | inactive |
| O=C(Nc1ccc2oc(-c3ccc(Cl)c(Cl)c3)nc2c1)c1ncn[nH]1 | inactive |
| Nc1nc(N)nc(-c2ccccc2)n1 | inactive |
| Nc1cc(N)cc(-c2nc3ccccc3[nH]2)c1 | inactive |
| O=C(O)CCc1nn2c3ccccc3n(CCN3CCCCC3)c2nc1=O | inactive |
| COc1ccc(OCCSc2nnc(-c3ccc(OC)cc3)n2N)cc1 | inactive |
| C=CCn1c(SCCOc2ccc(OC)cc2)nnc1C(C)NC(=O)c1ccc(OC)cc1 (configuration not stated) | inactive |
| CC(O)c1ccc(OCCN(C)c2ccccn2)cc1 (configuration not stated) | inactive |
| COC(=O)c1ccc(COC(=O)c2ccccn2)cc1 | inactive |
| Cc1ccc(-n2ncc3c(N4CCN(c5ccccc5)CC4)ncnc32)c(C)c1 | inactive |
| COc1cc(NC(=O)CSc2nnnn2Cc2ccc3c(c2)OCO3)cc(OC)c1 | inactive |
| c1ccc(-c2cnn3nnnc3n2)cc1 | inactive |
| CCc1c(C)c2cc(Cl)c(O)c(CN(C)C)c2oc1=O | inactive |
| O=C(CCN1C(=O)c2ccccc2S1(=O)=O)Nc1ccc2c(c1)OCCO2 | inactive |
| CC(=O)c1c(N2CCN(C(=O)C3CCCO3)CC2)nc(=S)n(-c2ccccc2)c1C (configuration not stated) | inactive |
| O=C(Nc1ccc(F)cc1)c1ccccc1F | inactive |
| O=C(CCN1C(=O)COc2ccccc21)NCCN1CCOCC1 | inactive |

| Compound | outcome |
| --- | --- |
| COc1ccc(CCNC(=O)c2ccc(CN3CCOCC3)cc2)cc1 | inactive |
| CC1(C)CC(=O)C(/C=N/c2ncccc2C(=O)O)=C(O)C1 | inactive |
| O=C(NC(CO)C(O)c1ccc([N+](=O)[O-])cc1)C(Cl)Cl (configuration not stated) | inactive |
| Cc1cc(-c2csc(N)n2)c(C)n1C | inactive |
| Cc1ccc(-n2c(C)cc(-c3csc(N)n3)c2C)cc1 | inactive |
| Cc1ccccc1NC(=O)c1ccc(-n2cncn2)nc1 | inactive |
| O=C1C(c2ccc(F)cc2)N(Cc2ccc3c(c2)OCO3)C(=O)CN1C1CCCCCC1 (configuration not stated) | inactive |
| C/C(=N\n1nnnc1Nc1ccccc1)c1ccc(N)cc1 | inactive |
| Nc1ccc(Nc2ccccc2)c(Cl)c1 | inactive |
| CCn1cc(C(=O)O)c(=O)c2cc(F)c(N3CCN(C(=S)NC(=O)c4ccccc4Cl)CC3)cc21 | inactive |
| CSCCC(NC(=O)c1cccc(C)c1)C(=O)OCC(=O)NC(=O)c1cccn1C (configuration not stated) | inactive |
| COc1ccc(Cl)cc1-c1nc(SCC(N)=O)n[nH]1 | inactive |
| COC(=O)c1sccc1NC(=O)c1cccnc1 | inactive |
| CC(=O)Nc1ccc(OC(=O)c2cccnc2)cc1 | inactive |
| CC(=O)Nc1ccc(C(=O)Nc2nc(-c3cc(C)n(Cc4ccccc4)c3C)cs2)cc1 | inactive |
| Cc1cc(-c2csc(NC(=O)c3ccc(S(=O)(=O)N(C)C)cc3)n2)c(C)n1-c1ccccc1 | inactive |
| O=C(/C=C/c1ccco1)N/C(=C\c1ccccc1)C(=O)NCCc1nc2ccccc2[nH]1 | inactive |
| Cc1ccc2c(CN3CCC(C)CC3)cc(=O)oc2c1 | inactive |
| N#Cc1nc(-c2ccco2)oc1NCCCN1CCOCC1 | inactive |
| N#CC1=C(N)SC(N)=C(C#N)C1c1ccc([N+](=O)[O-])cc1 | inactive |
| CC1CCCCN1CCNS(=O)(=O)c1ccc2c(c1)oc(=O)n2C (configuration not stated) | inactive |
| Cn1nnnc1SCC(=O)NC1CCCCC1 | inactive |
| CC1(C)CC(=O)C2=C(C1)N(Cc1ccccc1)C(=O)C2(O)C(F)(F)F (configuration not stated) | inactive |
| C/C(=N/Nc1nc(-c2ccc(Cl)cc2)cs1)c1cccs1 | inactive |
